According to PubChem BioAssay:
“And” between values parts separate entries of the source, which are not always exact repeats. Equal entries are not always repeated. The source made the active and inactive calls.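 Rule for the calls, unless noted: active = thallium flux through the channel raised or lowered by more than 3 SD from vehicle-only wells, actives on both sides; inactive = the rest.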

What was measured:
[1] = liver-stage malaria parasite growth inhibition, primary screen, cell-based, HepG2, luciferase luminescence, HepG2 viability (AID 624349; in the data active = parasite load remaining mostly below about 12%, no sharp cut-off; inactive = mostly above about 10%;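 note: 100% = mean of DMSO negative control wells on the same plate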); settings: P. berghei liver stage in HepG2, luciferase luminescence, concentration not given here; parasite load remaining: stronger effect = lower value; viability: measured here: HepG2 viability without parasites
[2] = sensitizers of A549 cells to miR-34 induction, primary screen, imaging, A549 dox-inducible miR-34, nuclei and caspase counts (AID 1347080;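 active = compounds whose cell count with miR-34 switched on is under 0.7 times the count with it off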); settings: A549 miR-34 inducible, Hoechst nuclei count, 48 h
[3] = survival rescue of mitochondrial mutant cells in low glucose, primary screen, MELAS cybrids, Rieske KO mouse fibroblasts, CellTiter-Glo (AID 1508586;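 active = mean z-score across replicates of 1.96 or higher in either the MELAS or the Rieske mutant cell line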;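 note: z relative to plate mean and SD of compound and empty wells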)
[4] = viability rescue of complex I mutant cybrids, primary screen, cell-based, galactose medium, ATP luminescence (AID 1645843;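 active = z-score of at least 1.8 in each of two replicates, scored against plate mean and spread of sample wells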;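 note: positive z means more ATP and so rescue of galactose-driven cybrid death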); settings: complex I mutant cybrid cells, 72 h, stronger effect = higher value
[5] = test system: F380Y; assay: modulators of BK channel variants, profiling panel, selectivity assay, cell-based, U2OS BacMam, thallium flux, beta subunits (AID 1259406); settings: at 30 µM;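 note: initial slope of Thallos dye fluorescence rise after thallium is added; log ratio against the mean of 0.3% DMSO vehicle wells on the same plate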
[6] = test system: F380Y/beta1; assay: as above; settings: at 30 µM
[7] = test system: F380Y/beta2Delta; assay: as above; settings: at 30 µM
[8] = test system: F380Y/beta4; assay: as above; settings: at 30 µM
[9] = target: Calcium-activated potassium channel subunit alpha-1 (Homo sapiens) + Leucine-rich repeat-containing protein 26 (Homo sapiens) (UniProt Q12791+Q2I0M4); assay: as above; settings: F380Y/Slo1WT/gamma1, at 30 µM
[10] = test system: R275C; assay: as above; settings: at 30 µM
[11] = test system: R275C/beta1; assay: as above; settings: at 30 µM
[12] = test system: R275C/beta2Delta; assay: as above; settings: at 30 µM
[13] = test system: R275C/beta4; assay: as above; settings: at 30 µM
[14] = test system: R275C/Slo1WT/beta2; assay: as above; settings: at 30 µM
[15] = Cy5 fluorescence interference with SSB-bound oligo, artefact control for HCV NS3 helicase inhibitor project, biochemical, NIH Clinical Collection, E. coli SSB (AID 743268; call rule not given here)
[16] = test system: Hepatitis C virus NS3 helicase; assay: HCV NS3 helicase inhibitors, primary screen, biochemical, fluorescence polarization, NIH Clinical Collection (AID 743270; call rule not given here); settings: NS3 helicase binding to Cy5-dT15 DNA, stronger effect = higher value, concentration not given here
[17] = target: Single-stranded DNA-binding protein (Escherichia coli (strain K12)) (UniProt P0AGE0); assay: E. coli SSB displacement from DNA, counter-screen for HCV NS3 helicase inhibitor project, biochemical, fluorescence polarization, NIH Clinical Collection (AID 743271; in the data active = inhibition above about 28%); settings: stronger effect = higher value, concentration not given here
[18] = fluorescence interference in NS3h assay format, artefact control for HCV NS3 helicase inhibitor project, biochemical, NIH Clinical Collection (AID 743272; call rule not given here;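 note: HCV NS3 helicase with a Cy5 labelled single stranded DNA probe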); settings: fluorescence interference counterscreen, stronger effect = lower value
[19] = modulation of C. elegans fzo-1 (AID 1259413; call rule not given here;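 note: fzo-1 mutant C. elegans worms in liquid wells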); settings: C. elegans fzo-1 modulator screen, mean read-out; stronger effect = higher value
[20] = test system: Neuropilin-2 / VEGF-C interaction (human); assay: inhibitors of NRP2–VEGF-C binding, biochemical, microplate binding format, z-score (AID 743281; call rule not given here); settings: microplate NRP2/VEGF-C binding assay; stronger effect = lower value
[21] = stronger effect = lower value, cell number ratio, induced over uninduced
[22] = measured here: relative caspase fold change +Dox/-Dox
[23] = measured here: total cells with miR-34 induction, stronger effect = lower value
[24] = measured here: total cells without miR-34 induction
[25] = MELAS cybrid survival, CellTiter-Glo 48 h, stronger effect = higher value
[26] = Rieske KO mouse fibroblast survival, CellTiter-Glo 72 h

Chain of Calcium-activated potassium channel subunit alpha-1 (Homo sapiens) + Leucine-rich repeat-containing protein 26 (Homo sapiens) (Q2I0M4 whole entry, looked up, one chain of several): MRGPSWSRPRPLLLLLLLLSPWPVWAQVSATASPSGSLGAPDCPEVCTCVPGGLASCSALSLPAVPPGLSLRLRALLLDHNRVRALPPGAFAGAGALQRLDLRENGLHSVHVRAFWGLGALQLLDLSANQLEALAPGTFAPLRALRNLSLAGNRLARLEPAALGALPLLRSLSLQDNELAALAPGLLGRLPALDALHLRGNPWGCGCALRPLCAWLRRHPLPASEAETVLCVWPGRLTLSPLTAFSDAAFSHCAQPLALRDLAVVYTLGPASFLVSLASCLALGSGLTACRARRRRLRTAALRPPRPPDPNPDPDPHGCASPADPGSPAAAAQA

CO[C@H]1/C=C/O[C@@]2(C)Oc3c(C)c(O)c4c(O)c(c5c(c4c3C2=O)NC2(CCN(CC(C)C)CC2)N=5)=NC(=O)/C(C)=C\C=C\[C@H](C)[C@H](O)[C@@H](C)[C@@H](O)[C@@H](C)[C@H](OC(C)=O)[C@@H]1C
92.9%: viability [1]
1.58: fold change [2, 22]
8520: cell count [2, 23]
inactive: parasite load remaining [1] 23.3% | fold change [2, 21] 1.03 | z-score [3, 25] 1.35 | z-score [4] -1.49 | log fold change Tl+ flux [5] 0.0411 | log fold change Tl+ flux [6] -0.0629 | log fold change Tl+ flux [8] -0.0899 | log fold change Tl+ flux [9] -0.055 | log fold change Tl+ flux [13] 0.00982 | log fold change Tl+ flux [14] -0.0228
1.35: z-score [3, 26]
active: log fold change Tl+ flux [7] -0.104 | log fold change Tl+ flux [10] -0.198 | log fold change Tl+ flux [11] 0.128 | log fold change Tl+ flux [12] -0.107
8270: cell count [2, 24]

C[C@]12CC3CC(N)(C1)C[C@@](C)(C3)C2
1.34 and 1.17: fold change [2, 22]
9680 and 10100: cell count [2, 23]
inactive: parasite load remaining [1] 113% and 58.5% | fluorescence ratio [15] 1.06 | inhibition [16] 0.4% | inhibition [17] -0.87% | fluorescence ratio [18] 0.95 | fold change [2, 21] 0.918 and 0.871 | z-score [3, 25] -0.593 | z-score [4] -0.375 and -0.275 | log fold change Tl+ flux [5] -0.00548 | log fold change Tl+ flux [6] -0.0368 | log fold change Tl+ flux [7] 0.033 | log fold change Tl+ flux [8] 0.0342 | log fold change Tl+ flux [9] -0.0162 | log fold change Tl+ flux [10] 0.0086 | log fold change Tl+ flux [11] -0.0112 | log fold change Tl+ flux [12] -0.0288 | log fold change Tl+ flux [13] -0.00234 | log fold change Tl+ flux [14] -0.0124
10500 and 11600: cell count [2, 24]
85.8% and 102%: viability [1]
-0.282: z-score [3, 26]

CC1(C)O[C@@H]2C[C@H]3[C@@H]4CCC5=CC(=O)C=CC5(C)[C@@]4(F)[C@@H](O)CC3(C)C2(C(=O)CO)O1 (some centres undefined)
inactive: mean signal [19] 258

CCCCC(=O)O[C@H]1CC[C@H]2[C@@H]3CCc4cc(O)ccc4[C@H]3CCC12C (some centres undefined)
inactive: mean signal [19] 242

Cc1cc(=O)oc2cc(NC(=O)C3CCC(=O)N3)ccc12 (centres undefined)
136%: viability [1]
inactive: parasite load remaining [1] 62.4% | fluorescence ratio [15] 0.96 | inhibition [16] 1.36% | inhibition [17] 11.7% | fluorescence ratio [18] 0.91 | fold change [2, 21] 0.953 | z-score [4] -0.335 | log fold change Tl+ flux [5] -0.00455 | log fold change Tl+ flux [6] -0.0136 | log fold change Tl+ flux [7] -0.0131 | log fold change Tl+ flux [8] 0.0184 | log fold change Tl+ flux [9] -0.00524 | log fold change Tl+ flux [10] -0.000517 | log fold change Tl+ flux [11] 0.0432 | log fold change Tl+ flux [12] -0.00476 | log fold change Tl+ flux [13] -0.0203 | log fold change Tl+ flux [14] -0.0148
10900: cell count [2, 23]
1.59: fold change [2, 22]
11400: cell count [2, 24]

COCCCCC(=NOCCN)c1ccc(C(F)(F)F)cc1
8360 and 9280 and 6710: cell count [2, 24]
inactive: parasite load remaining [1] 46.6% | fluorescence ratio [15] 0.97 | inhibition [16] -1.98% | inhibition [17] -0.1% | fluorescence ratio [18] 0.89 | fold change [2, 21] 0.929 and 0.879 and 0.949 | z-score [3, 25] 0.785 and -0.408 | z-score [4] -0.79 and -1.17 | log fold change Tl+ flux [5] -0.0607 | log fold change Tl+ flux [7] -0.0598 | log fold change Tl+ flux [9] -0.0791 | log fold change Tl+ flux [10] -0.0449 | log fold change Tl+ flux [11] 0.0249 | log fold change Tl+ flux [12] 0.0321
2.57 and 0.586 and 0.773: fold change [2, 22]
0.468 and -0.05: z-score [3, 26]
56.9%: viability [1]
7760 and 8160 and 6370: cell count [2, 23]

CCN(CC)CCOc1ccc(C(=C(Cl)c2ccccc2)c2ccccc2)cc1
inactive: parasite load remaining [1] -4.11% | inhibition [16] -10.4% | inhibition [17] 0.29% | fluorescence ratio [18] 0.97 | fold change [2, 21] 1.09 and 0.932 | z-score [3, 25] -0.453 | z-score [4] -1.52 | log fold change Tl+ flux [5] 0.00267 | log fold change Tl+ flux [7] 0.0152 | log fold change Tl+ flux [8] -0.059 | log fold change Tl+ flux [10] 0.0156 | log fold change Tl+ flux [11] 0.0697 | log fold change Tl+ flux [12] -0.00533
5020 and 7560: cell count [2, 23]
-0.778: z-score [3, 26]
2.63 and 0.76: fold change [2, 22]
active: fluorescence ratio [15] 0.76 | log fold change Tl+ flux [6] -0.533 | log fold change Tl+ flux [13] 0.493 | log fold change Tl+ flux [14] -0.157
3.72%: viability [1]
4620 and 8110: cell count [2, 24]

CC1=C(C/C=C(\C)CCCC(C)CCCC(C)CCCC(C)C)C(=O)c2ccccc2C1=O (centres undefined)
inactive: mean signal [19] 243

CC(=O)OCC(=O)[C@@]1(O)CC[C@H]2[C@@H]3CCC4=CC(=O)CCC4(C)[C@H]3C(=O)CC21C (some centres undefined)
inactive: mean signal [19] 237

CCC(=O)NS(=O)(=O)c1ccc(-c2c(-c3ccccc3)noc2C)cc1
9000: cell count [2, 23]
1.74: fold change [2, 22]
10300: cell count [2, 24]
inactive: parasite load remaining [1] 75.3% | z-score [20] 1.11 | mean signal [19] 273 | fold change [2, 21] 0.873 | z-score [4] 0.78 | log fold change Tl+ flux [5] 0.0552 | log fold change Tl+ flux [7] 0.000846 | log fold change Tl+ flux [9] 0.0287 | log fold change Tl+ flux [10] 0.0383 | log fold change Tl+ flux [11] -0.00911 | log fold change Tl+ flux [12] -0.00297
68.9%: viability [1]

CN1CCN2c3ncccc3Cc3ccccc3[C@@H]2C1
10600: cell count [2, 23]
3.94: fold change [2, 22]
inactive: parasite load remaining [1] 60.5% | fluorescence ratio [15] 1 | inhibition [16] -1.36% | inhibition [17] 4.1% | fluorescence ratio [18] 1.01 | fold change [2, 21] 1.01 | z-score [4] 0.765 | log fold change Tl+ flux [5] 0.081 | log fold change Tl+ flux [6] 0.0391 | log fold change Tl+ flux [7] 0.0643 | log fold change Tl+ flux [8] 0.0496 | log fold change Tl+ flux [9] -0.00307 | log fold change Tl+ flux [10] 0.0138 | log fold change Tl+ flux [11] 0.0202 | log fold change Tl+ flux [12] 0.0645 | log fold change Tl+ flux [13] 0.023 | log fold change Tl+ flux [14] -0.0289
10500: cell count [2, 24]
95.7%: viability [1]
